Data on 46 molecules can be found in PubChem BioAssay AID2685 (National Center for Advancing Translational Sciences (NCATS), 2010).

Hit rate of the full screen: of about 320,000 compounds, about 2,100 (0.66%) were called active. Inconclusive results (about 53%) are left out. Calls follow the shape of the dose curve; as a rule, active = well fitted inhibition curve with a large enough effect in the signal ratio, with a control signal flat (not every such curve was filed as active); inconclusive = small, poorly fitted or top-dose-only effect, or effect the other way, or a change in a side signal; inactive = flat fitted curve, though single readings scatter; the % refers to the signal ratio. The list comes from a sample in which actives are over-represented; it also holds similar structures and randomly drawn compounds.
Potency is read from the fitted curve at half-maximal effect.

A short description of this test: qHTS Assay for Lipid Storage Modulators in Drosophila S3 Cells.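 As to cell number change: cells counted by Cell Tracker Red CMTPX staining in the red channel.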 The conditions noted are these: BODIPY lipid droplet fluorescence, 18-24 h, cells fed with added oleic acid; cell number change: measured here: cell count max response; series mostly up to 46.1 µM. A digest of the protocol:
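Drosophila S3 cells got compounds at several concentrations plus oleic acid (400 uM solution). Laser-scanning cytometry with 488 nm excitation read lipid droplets at 500-530 nm and cells at 575-640 nm. Percent activity was relative to 20 uM Triacsin C.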
(qHTS replaces the single test concentration by a dilution series.)
Consider `COc1ccc(C2(C(=O)NCc3ccccc3Cl)CCOCC2)cc1OC`, for which the Potency entry was “inactive” and the cell number change was found to be -6.59%.
Take `CCOC(=O)c1c(NC(=O)c2ccccc2C(=O)O)sc2c1CCC2`: the Potency entry was “inactive” and the cell number change is 7.14%.
With `COc1cccc(Oc2cn[nH]c2-c2ccc(OCC(=O)NN)cc2O)c1`, the Potency result was “inactive” and the cell number change was found to be 0.872%.
As to `Cn1c(Cn2c(=O)sc3ccccc32)nnc1SCC(=O)N1CCOCC1`, the Potency result was “inactive” and the cell number change was 7.25%.
On the same counts, the results for `COc1cccc(/C(O)=C2/C(=O)C(=O)N(CCN(C)C)C2c2ccc(Br)cc2)c1` (configuration not stated) are 2.31 µM (active) and 3.06%.
On the same counts, the results for `CCOc1ccc(NC(=O)NC(C)c2ccc3c(c2)OCO3)cc1` (configuration not stated) are “inactive” and -0.862%.
On the same counts, the results for `CC(CNC(=O)c1cc(Cl)ccc1[N+](=O)[O-])NC(=O)c1cc(Cl)ccc1[N+](=O)[O-]` (configuration not stated) are “inactive” and -7.89%.
For `CCC(C)OC(=O)C1=C(C)OC23OC(N)=C(C#N)C12C(=O)c1ccccc13` (configuration not stated), the Potency entry was “inactive” and the cell number change is 2.42%.
On the same counts, the results for `N#Cc1ccsc1NC(=O)CSc1nnc(-c2ccccc2)o1` are “inactive” and 20.1%.
On the same counts, the results for `COc1ccc(/C=N/NC(=O)C(O)(c2ccccc2)c2ccccc2)cc1OC` are “inactive” and 3.71%.
On the same counts, the results for `COc1ccccc1NC(=O)c1nc(S(=O)(=O)Cc2ccccc2)ncc1Cl` are “inactive” and -4.72%.
Consider `Cc1ccc(S(=O)(=O)Oc2ccc(/C=C3/C(=N)N4C(=NC3=O)SN=C4S(C)(=O)=O)cc2)cc1`, for which the Potency entry was “inactive” and the cell number change amounted to -5.51%.
On the same counts, the results for `O=C(C1COc2ccccc2O1)N1CCCC1` (configuration not stated) are 6.51 µM (active) and 0.347%.
On the same counts, the results for `Cc1cc(C)cc(N(CCC(=O)Nc2nnc(C)s2)S(=O)(=O)c2ccc(Cl)cc2)c1` are “inactive” and -5.03%.
`O=S(=O)(c1ccc(Oc2ccc(Br)cc2)cc1)N1CCOCC1`: the Potency was 13 µM (active) and the cell number change was determined as -10%.
For `CC(C)n1cnc2c(Nc3cccc(Cl)c3)nc(NCCCO)nc21`, the Potency entry was “inactive” and the cell number change is 1.01%.
On the same counts, the results for `CCOC(=O)C(NC(=O)Nc1ccc(O)cc1)(c1ccccc1)C(F)(F)F` (configuration not stated) are “inactive” and 14.8%.
On the same counts, the results for `Cc1ccccc1C1c2[nH]c3ccccc3c2C[C@H]2C(=O)N(C3CC3)CC(=O)N12` (some centres not stated) are “inactive” and -3.81%.
For the molecule `CCN(CC)c1ccc(/C=C(\C#N)C(N)=O)cc1`, the Potency result is “inactive” and the cell number change was found to be -5.93%.
On the same counts, the results for `CCOc1ccccc1CN1CCNC(=O)C1CC(=O)NCCCn1cccn1` (configuration not stated) are “inactive” and -11.6%.
On the same counts, the results for `C=CCOc1ccc(-c2nc3c(c(=O)[nH]c(=O)n3CCC)n2CCCC)cc1` are 2.91 µM (active) and 22.5%.
On the same counts, the results for `Cc1ccc(S(=O)(=O)Nc2ccc(-n3cnnn3)cc2)cc1` are “inactive” and 12.5%.
Take `Cc1ccc(NC(=O)OCc2cc(-c3ccccc3)on2)cc1`: the Potency result was “inactive” and the cell number change was 4.96%.
For `CSc1cccc(NC(=O)C2CCN(S(=O)(=O)c3ccc4c(c3)NC(=O)CO4)CC2)c1`, the Potency result was “inactive”.
Regarding `Cc1ccc(-c2nc(CS(=O)CC(=O)NCCCc3ccccc3)c(C)o2)cc1` (configuration not stated), the Potency entry is “inactive” and the cell number change is 13.7%.
On the same counts, the results for `CCC(C(=O)NC1CCCCC1)n1c2ccccc2c2nc(=O)cc(C)n21` (configuration not stated) are “inactive” and 1.33%.
Take `CC1(C)CSC(=NCCc2ccccc2)N1C(=O)c1ccc(C#N)cc1`: the Potency is 1.3 µM (active) and the cell number change is -0.734%.
As to `O=C(CCCc1ccccc1)c1ccc2c(c1)OCCO2`, the Potency entry was “inactive” and the cell number change is -0.322%.
On the same counts, the results for `Cc1ncoc1C(=O)N1CCCC(C(=O)c2cccc3ccccc23)C1` (configuration not stated) are “inactive” and 6.72%.
Turning to `O=C(Nc1ccc2ccccc2c1)c1ccc(Cl)cc1`, the Potency was 1.3 µM (active) and the cell number change is -18.8%.
On the same counts, the results for `COc1ccc(/C=C/C(=O)c2ccc(Cl)cc2)c(OC)c1` are “inactive” and -5.6%.
With `CC(C)(C)c1ccc(C(=O)NC(=S)N2CCOCC2)cc1`, the cell number change is 8.33% and the outcome is “inactive [at 0.369 µM]”.
Consider `CS(=O)(=O)c1ccc(C(=O)Nc2ccc(N3CCOCC3)cc2)c(Cl)c1`, for which the Potency entry is “inactive”.
On to `COC(c1ccccc1)c1nnc(CCC(=O)N2CCN(C3CCCC3)CC2)o1` (configuration not stated), for which the Potency result is “inactive” and the cell number change was 22.7%.
`N#CC1(NC(=O)COc2ccc(S(=O)(=O)N3CCCC3)cc2[N+](=O)[O-])CCCCC1`: the Potency result was “inactive” and the cell number change came out at -3.48%.
On the same counts, the results for `CCCC1(C(=O)OC)NC(c2ccco2)C2C(=O)N(c3ccc(C)cc3)C(=O)C21` (configuration not stated) are “inactive” and 3.89%.
For `CSc1ccc(S(=O)(=O)NC2CC2)cc1`, the Potency entry was “inactive” and the cell number change was 1.23%.
As for `O=c1oc(-c2ccccc2)nc2sc3c(c12)CCCC3`, the Potency entry was “inactive”.
Consider `CCn1c(SCC(=O)Nc2nccs2)nnc1-c1cc2cccc(OC)c2o1`, for which the Potency is 1.84 µM (active) and the cell number change was -5.05%.
Consider `CC(Sc1ccccc1)C(=O)N1CCN(S(=O)(=O)c2cccc(Br)c2)CC1` (configuration not stated), for which the Potency result is “inactive”.
For the molecule `CC12CN(C(=O)c3ccc(Cl)cc3)C3(C#N)CC1CCC23C` (configuration not stated), the Potency entry was “inactive”.
For `Nc1c(/C=C2/C=CC(=O)C(O)=C2)c(=O)nc2sc(CC(=O)N3CCCCC3)nn12`, the Potency result was “inactive” and the cell number change stood at -19.8%.
On the same counts, the results for `COCCCn1c(=NC(C)=O)c(C#N)cc2c(=O)n3cccc(C)c3nc21` are “inactive” and 0.683%.
On the same counts, the results for `Cc1ccc(S(=O)(=O)CCN2CCN(c3ccccc3)CC2)cc1` are “inactive” and -10.3%.
In the case of `O=C(Cc1ccccc1[N+](=O)[O-])NCCc1ccc(F)cc1`, the Potency result is “inactive” and the cell number change was 16.5%.
On the same counts, the results for `CCCCN(C(=O)c1ccccc1F)c1c(N)n(CCC)c(=O)[nH]c1=O` are “inactive” and 28.6%.
